Records with an inconclusive call do not appear. Activity calls are given as the source filed them. Calls follow the shape of the dose curve; as a rule, active = well fitted curve in the direction sought with a large enough effect; inconclusive = small, poorly fitted or top-dose-only effect, or another doubt; inactive = no such curve, though single readings can be large; an effect the other way counts as inactive or inconclusive. Numbered stars: 1 amine (or outer) side, 2 acyl side, 3 side chain; on linkers, the order of the positions; unused ones are H or OH. Bridge positions count the residues as written; N and C are the ends. Square brackets hold non-standard residues; d marks the D form. Peptide text beside a SMILES is read from it. ξ: configuration not given here. Phe(3R-OH) = O=C([C@@H](N[*:1])[C@H](O[*:3])c1ccccc1)[*:2]; NMeTrp(4-OMe) = CN[C@@H](Cc1c[nH]c2cccc(OC)c12)C(=O)O; ξThr(3R)(O-yl) = C[C@@H](O[*:3])C(N[*:1])C(=O)[*:2]; NMeThr(3ξ) = CN[C@H](C(=O)O)C(C)O; NMeL = CN[C@@H](CC(C)C)C(=O)O; NMeV = CN[C@H](C(=O)O)C(C)C; ξIle = CC[C@H](C)C(N)C(=O)O; ξV = CC(C)C(N)C(=O)O
Experiments:
[1] = Panc-1005 Cancer Cell Toxicity qHTS against the NCATS CANVASS Library (AID 1347349); also: series mostly up to about 38 µM; % is scaled to controls: 0 for no effect and ±100 for the full control effect; nearly all actives have a fitted effect of over 60% in size
Outline: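 Per well, 1000 cells; exposure 72 h with compound at 11 final concentrations; readout CellTiter-Glo luminescence.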

[2] = HEK293 18hr Apoptosis Induction qHTS against the NCATS CANVASS Library (AID 1347357); also: 0% is about no effect
Outline: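 Luminescent caspase-3/7 signal is measured in HEK293 cells exposed for 18 hours to an 11-point concentration series; doxorubicin serves as the plate control.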

[3] = molecular target: Luciferin 4-monooxygenase (Photinus pyralis) (UniProt P08659); assay: Firefly luciferase counterscreen qHTS: Assay Interference Panel against the NCATS CANVASS Library (AID 1347363); also: series mostly up to about 57 µM; 0% is about no effect
Chain of Luciferin 4-monooxygenase (Photinus pyralis) (P08659 whole entry, looked up): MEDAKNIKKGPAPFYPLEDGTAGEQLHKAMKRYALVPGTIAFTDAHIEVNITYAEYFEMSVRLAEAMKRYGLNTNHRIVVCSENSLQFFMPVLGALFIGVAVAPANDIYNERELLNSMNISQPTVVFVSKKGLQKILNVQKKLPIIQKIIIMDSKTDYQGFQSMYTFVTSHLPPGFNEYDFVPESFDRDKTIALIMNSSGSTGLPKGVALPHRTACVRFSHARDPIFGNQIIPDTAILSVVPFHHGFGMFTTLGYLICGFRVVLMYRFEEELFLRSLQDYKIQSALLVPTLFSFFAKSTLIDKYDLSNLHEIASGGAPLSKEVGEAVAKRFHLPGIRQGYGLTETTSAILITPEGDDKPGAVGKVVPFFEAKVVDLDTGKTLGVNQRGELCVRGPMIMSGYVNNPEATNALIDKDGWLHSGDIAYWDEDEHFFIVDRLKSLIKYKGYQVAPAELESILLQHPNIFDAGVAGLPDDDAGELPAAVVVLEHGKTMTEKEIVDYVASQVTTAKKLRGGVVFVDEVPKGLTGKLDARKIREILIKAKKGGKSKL
Outline: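 Purified P. pyralis luciferase was added to compounds (11-point series) preincubated 15 min at room temperature with substrate containing 0.013 mM D-luciferin and 0.013 mM ATP; luminescence was read after 5 min.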

[4] = KB-8-5-11 Cancer Cell Toxicity qHTS against the NCATS CANVASS Library (AID 1347364); also: nearly all actives have a fitted effect of over 75% in size
Outline: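 CellTiter-Glo luminescence after 72 h exposure; 500 KB-8-5-11 cells/well, DMEM/10% FBS, 37C, 5% CO2; compounds in 11-pt qHTS. Follow-up confirmation included medium with 1uM tariquidar.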

[5] = DH5-alpha competent E. coli microbial cell viability qHTS against the NCATS CANVASS Library (AID 1347377); settings: outcome: dose series up to 46.1 µM unless noted
Outline: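 Luminescent ATP read-out (BacTiter-Glo, 20 min RT) after overnight 37C culture of DH5-alpha E. coli with compounds; daunomycin control at 0.2 nM–9.2 uM final.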

[6] = qHTS for Antimalaria activity screened against the NCATS CANVASS Library (AID 1347380); also: nearly all actives have a fitted effect of over 40% in size; also: potency is read from the fitted curve at half-maximal effect;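 as to activity change, negative = inhibition: Plasmodium falciparum strain Dd2 asexual parasites grown in red blood cells; series mostly up to about 29 µM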
Outline: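 SYBR Green fluorescence (ex 485, em 535 nm) read after saponin/Triton lysis and 18 h further incubation; Dd2 asexual blood-stage parasites, 72 h compound exposure, 11-pt concentration series, 2.5% hematocrit, 0.3% parasitemia.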

[7] = Inflammasome Signaling qHTS Counterscreen: IL-1-beta AlphaLISA counterscreen against the NCATS CANVASS Library (AID 1347381);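 also: cell-free check with purified IL-1β in medium and no THP-1 cells; series mostly up to about 57 µM; 0% is about no effect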
Outline: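 Here, no cellular stimulation occurs; compounds in an 11-point series meet 4 pg purified IL-1-beta directly. Bead-based AlphaLISA detection follows (1 h acceptor/antibody, then 30 min donor, dark, room temperature), with excitation at 680 nm.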

[8] = qHTS for activators of Nrf2/ARE signaling pathway screened against the NCATS CANVASS Library (AID 1347391); also: 0% is about no effect; nearly all actives have a fitted effect of over 60% in size
Outline: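 HepG2 ARE-bla; cpd 11-pt qHTS, 16 h 37C/5% CO2; CCF4 substrate 2 h RT; read ex 405 / em 460 + 530 nm. Viability by CellTiter-Glo luminescence, 30 min RT.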

[9] = HPAF-II 18hr Apoptosis Induction qHTS against the NCATS CANVASS Library (AID 1347360); also: 0% is about no effect
Outline: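 Apoptosis was scored as caspase-3/7 activity in HPAF-II pancreatic cancer cells treated 18 hours with an 11-point concentration series.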

[10] = ZIKV-mCherry secondary qHTS for Zika virus inhibitors (AID 1347158); also: top concentration of the series differs between compounds
Outline: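 Read-out is percent infection: mCherry-positive Vero cells (nuclear-proximal intensity >450 RFU, 3 SD above negative controls) counted by high-content imaging of Hoechst-stained, PFA-fixed wells after 48-72 h with ZIKV-mCherry at MOI 1 and compound.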

[11] = test system: Zika virus NS2B-NS3 protease (linked); assay: 384 well plate NINDS AMC confirmatory qHTS for Zika virus inhibitors (AID 1347163); also: nearly all actives have a fitted effect of over 50% in size; also: potency is read from the fitted curve at half-maximal effect;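 as to activity change, negative = inhibition: linked protease at 5 30 or 60 nM final depending on run; fluorescence of AMC released from Ac-VKTGKR-AMC peptide cleaved by the protease; top concentration of the series differs between compounds; 0% = no-inhibitor control and -100% = no-enzyme control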
Outline: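 Enzyme (5, 30 or 60 nM final) first met test compounds for ~15 min. The AMC-tagged peptide Ac-VKTGKR-AMC followed at 30 microM. Fluorescence was then recorded at 25 min and scaled against no-enzyme and no-inhibitor wells.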

[12] = test system: Zika virus NS2B-NS3 protease (linked construct); assay: 384 well plate NINDS Rhodamine confirmatory qHTS for Zika virus inhibitors (AID 1347164);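 also: top concentration of the series differs between compounds; plate controls were no-inhibitor control for no effect and no-enzyme control for full effect; nearly all actives have a fitted effect of over 65% in size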
Outline: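 Compounds are incubated about 15 minutes with linked protease (5, 30 or 60 nM final). Rhodamine 110-tagged Ac-LKRR substrate (10 microM final) is added and fluorescence measured after 25 minutes.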

[13] = molecular target: Ubiquitin carboxyl-terminal hydrolase 1 (Homo sapiens) (UniProt O94782); assay: Inhibitors of USP1/UAF1: Pilot qHTS (AID 504865);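 also: rhodamine fluorescence freed from ubiquitin-rhodamine substrate followed over time; top concentration of the series differs between compounds; % is scaled to controls: 0 for no effect and ±100 for the full control effect; nearly all actives have a fitted effect of over 35% in size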
Chain of Ubiquitin carboxyl-terminal hydrolase 1 (Homo sapiens) (O94782 whole entry, looked up): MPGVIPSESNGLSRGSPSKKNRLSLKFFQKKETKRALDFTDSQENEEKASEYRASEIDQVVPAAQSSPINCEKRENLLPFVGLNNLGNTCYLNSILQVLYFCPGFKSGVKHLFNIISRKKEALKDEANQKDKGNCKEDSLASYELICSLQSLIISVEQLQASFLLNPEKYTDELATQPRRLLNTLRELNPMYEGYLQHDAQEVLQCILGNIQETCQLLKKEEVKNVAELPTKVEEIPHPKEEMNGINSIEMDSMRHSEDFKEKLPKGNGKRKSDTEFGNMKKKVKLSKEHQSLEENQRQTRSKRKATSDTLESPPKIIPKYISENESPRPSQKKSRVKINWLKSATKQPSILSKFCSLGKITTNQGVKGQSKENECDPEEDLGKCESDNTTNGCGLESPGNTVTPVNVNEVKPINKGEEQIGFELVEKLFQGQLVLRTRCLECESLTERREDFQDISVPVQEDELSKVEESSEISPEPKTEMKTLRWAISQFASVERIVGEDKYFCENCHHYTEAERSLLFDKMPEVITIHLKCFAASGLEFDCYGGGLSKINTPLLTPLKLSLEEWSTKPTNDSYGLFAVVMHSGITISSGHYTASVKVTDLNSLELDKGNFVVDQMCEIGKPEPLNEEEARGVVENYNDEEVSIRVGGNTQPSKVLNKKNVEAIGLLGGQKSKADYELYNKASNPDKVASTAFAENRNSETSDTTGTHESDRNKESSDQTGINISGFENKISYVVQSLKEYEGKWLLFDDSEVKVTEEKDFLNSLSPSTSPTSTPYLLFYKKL
Outline: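 Kinetic fluorescence assay: 1nM USP1/UAF1, 15 min compound preincubation, then 150nM Ub-Rho; 480/540 nm.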

[14] = Tertiary RLuc qRT-PCR qHTS assay for Zika virus inhibitors (AID 1347169); also: top concentration of the series differs between compounds; % is scaled to controls: 0 for no effect and ±100 for the full control effect; nearly all actives have a fitted effect of over 55% in size
Outline: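 Orthogonal cell-based infection assay using recombinant ZIKV-RLuc (Cambodian) in Vero cells; compound added prior to virus at MOI 1-2. Incubation lasts 48-72 hrs at 37 degrees C before live-cell Renilla substrate is added and luminescence measured.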

O=Cc1ccc2n1C[C@@]1(OC2)O[C@H](CO)[C@@H](O)[C@@H]1O
inactive: Potency [1] | Potency [2] | Potency [3] | Potency [4] | outcome [5] | Potency [6] | outcome [7] | Potency [8]

C[C@@H]1C(=O)[C@]23CC[C@H]1C[C@]21O[C@H]2C(C)(C)C=CC(=O)[C@@]23COC1=O
inactive: Potency [1] | Potency [9] | Potency [4] | outcome [5]

C=C1C[C@@]23C=CC(=O)[C@@](C)(CCC(=O)Nc4c(OC5O[C@H](CO)[C@@H](O)[C@H](O)[C@H]5O)ccc(C(=O)O)c4O)C2C[C@@H]1CC3 (stereo partly drawn)
inactive: Potency [1] | Potency [2] | Potency [9] | Potency [3] | Potency [6] | outcome [7] | Potency [8]

C=C1[C@H]2CC[C@@]3(C=CC(=O)[C@@](C)(CCC(=O)Nc4c(O)ccc(C(=O)O)c4O)C3C2)[C@H]1O (stereo partly drawn)
inactive: Potency [1] | Potency [2] | Potency [6] | Potency [8]

Cc1ccc(S(=O)(=O)Nc2cc(SCC(=O)O)c(O)c3ccccc23)cc1[N+](=O)[O-]
active: Potency [11] 31.6 µM
inactive: Potency [10] | activity change, negative = inhibition [12] -280% [at 100 µM]

O=C1c2c(O)cc(O)cc2O[C@@H](c2ccc(O)cc2)[C@@H]1c1c(O)cc(O)c2c(=O)cc(-c3ccc(O)c(O)c3)oc12
inactive: Potency [1] | Potency [2] | Potency [9] | outcome [7] | Potency [8]

CC[C@H](C)C(NC(=O)[C@@H](NC)C(C)C)C(=O)NC1C(=O)N(C)[C@@H](C(C)O)C(=O)N[C@@H](C(C)C)C(=O)N(C)[C@@H](CC(C)C)C(=O)NC(C(C)C)C(=O)N(C)[C@@H](C(C)C)C(=O)N(C)[C@@H](Cc2c[nH]c3cccc(OC)c23)C(=O)N[C@@H](C(C)C)C(=O)N[C@@H]([C@H](O)c2ccccc2)C(=O)N[C@@H](C(C)C)C(=O)O[C@@H]1C (stereo partly drawn) (H-[NMeV][ξIle][ξThr(3R)(O-yl)][NMeThr(3ξ)]V[NMeL][ξV][NMeV][NMeTrp(4-OMe)]V[Phe(3R-OH)]V; ester 3-C)
active: Potency [6] 3.75 µM
inactive: Potency [1] | Potency [4] | outcome [7] | Potency [8]

C/C=C/c1cc(OC)c2c(c1)[C@@H](C)[C@H](c1ccc(O)c(OC)c1)O2
inactive: Potency [1] | Potency [2] | Potency [9] | Potency [3] | Potency [4] | outcome [5] | Potency [6] | outcome [7]

Cc1ccc(Nc2nnc(-c3ccc(C)c(S(=O)(=O)NCc4nc5ccccc5[nH]4)c3)c3ccccc23)cc1
inactive: Potency [10] | Potency [11]

COc1cc(/C=C/C(=O)O)ccc1O
active: Potency [6] 0.0033 µM
inactive: Potency [13] | Potency [1] | Potency [2] | Potency [3] | Potency [8]

CS/C=C/C(N)=O
inactive: Potency [1] | Potency [2] | Potency [9] | Potency [4] | Potency [6] | Potency [8]

COc1ccc2cc(NC(=O)C3=NO[C@H]4[C@H](O)C=C[C@@H](Cl)[C@@]4(O)C3)c(=O)oc2c1OC
inactive: Potency [1] | Potency [2] | Potency [3] | Potency [6] | outcome [7]

C[C@@]12C[C@@H](C[C@H]3C(=O)O[C@@H](c4ccoc4)[C@H](OC(=O)c4ccccc4)[C@@H]31)OC2=O
inactive: Potency [1] | Potency [3] | outcome [5] | Potency [6] | outcome [7] | Potency [8]

CC1C(=O)C23CCC1C[C@@]21O[C@H]2C(C)(C)C=CC(=O)[C@@]23COC1=O (stereo partly drawn)
inactive: Potency [1] | Potency [9] | Potency [3] | outcome [5] | Potency [8]

CC(=O)O[C@H]1CC[C@@]2(C)C(CC[C@]3(C)C2CC=C2C4CC(C)(C)CC[C@]4(C)CC[C@]23C)C1(C)C (stereo partly drawn)
inactive: Potency [1] | Potency [2] | Potency [9] | Potency [4] | Potency [6] | outcome [7] | Potency [8]

OCc1ccc2ocnc2c1
inactive: Potency [1] | Potency [9] | Potency [4] | outcome [5] | Potency [6] | Potency [8]

Cc1ccc(-c2nnc(Nc3ccc(S(N)(=O)=O)cc3)c3ccccc23)cc1S(=O)(=O)N1CCOCC1
inactive: Potency [10] | Potency [14]

C[C@@]12CCC[C@@](C)(C(=O)O)[C@H]1C[C@@H](O)[C@]13C[C@H]4C[C@H](O[C@@]4(C)C1)[C@@H]23
inactive: Potency [1] | Potency [3] | Potency [4] | outcome [5] | Potency [6] | outcome [7] | Potency [8]

O=Cc1ccc2n1C[C@@]1(C[C@H](O)[C@@H](CO)O1)OC2
inactive: Potency [1] | Potency [9] | Potency [3] | Potency [4] | Potency [6] | outcome [7] | Potency [8]

From PubChem BioAssay (NCATS)
